Screening data as filed in PubChem.
Most compounds without a hit are left out; they make up all but 2.9% or so of the library.
ERa coact pot – enhances coactivator binding to human estrogen receptor alpha; coactivator binding (% of control), % at 25.6 µM; 86,000 compounds, 1.3% hits; AID 639; TR-FRET ERalpha-LBD/SRC-Cy5 coactivator binding, 2 h; 100 = basal binding, no effect; in the data active = activity above about 200%;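 note: binding measured in presence of low estradiol as agonist stimulus; 0% = peptide alone without receptor and 100% = receptor with peptide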
Calb biofilm kill – kills Candida albicans biofilms; 85,000 compounds, 0.14% hits; C. albicans biofilm + clotrimazole, Alamar Blue; inhibition, % at 6 µM;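 active = inhibition above 20%; inactive = inhibition below 20%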;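 note: preformed 24 hr biofilms exposed to compound for 48 hr; 0% = biofilm without compound and 100% = blank killed by clotrimazole plus chlorhexidine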
HePTP inhibitor – inhibitors of human HePTP phosphatase. P35236. recombinant HePTP phosphatase activity, OD absorbance. inhibition, % at 20 µM. 110,000 compounds, 0.64% hits. AID 521; in the data active = inhibition above about 50%;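 note: plate controls were vehicle for no effect and reference inhibitor for full effect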
Target sequence (P35236 whole entry, looked up): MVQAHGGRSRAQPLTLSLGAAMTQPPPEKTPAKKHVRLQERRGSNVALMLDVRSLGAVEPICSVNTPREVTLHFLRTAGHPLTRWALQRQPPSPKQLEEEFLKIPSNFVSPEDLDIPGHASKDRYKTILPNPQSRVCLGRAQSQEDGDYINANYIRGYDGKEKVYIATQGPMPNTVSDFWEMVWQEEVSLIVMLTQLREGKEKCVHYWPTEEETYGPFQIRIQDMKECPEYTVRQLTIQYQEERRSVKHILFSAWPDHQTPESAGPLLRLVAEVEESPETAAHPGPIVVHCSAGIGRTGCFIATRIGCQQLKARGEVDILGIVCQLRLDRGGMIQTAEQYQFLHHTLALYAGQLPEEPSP
ERb coact inh – blocks coactivator binding to human estrogen receptor beta; 86,000 compounds, 1.3% hits; AID 633; Q92731; inhibition, % at 25.6 µM; TR-FRET ER-beta LBD / SRC1-Cy5 peptide binding; receptor agonist-loaded with 1 µM estradiol;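 active = compounds whose percent inhibition of the receptor-coactivator binding signal exceeds about 50% in the single-dose screen, limit read from the data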;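 note: 0% = receptor plus peptide wells without compound and 100% = peptide-only wells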
Smad3 FoxH1 inh – inhibitors of human Smad3 transcription factor binding | AID 630 | TR-FRET Smad3/Dy647-FoxH1 peptide binding, europium anti-His | P84022 | inhibition, % at 25 µM | 88,000 compounds, 0.29% hits;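 active = compounds that reduce the energy-transfer binding signal between the protein and its labelled peptide by more than half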;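 note: 0% = Smad3 plus labelled peptide maximal FRET and 100% = peptide-only background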
ERa SRC1 inh – ER-alpha (human) coactivator binding inhibition. TR-FRET ER-alpha LBD / SRC-1 peptide, estradiol-bound. inhibition, % at 25.6 µM. P03372. 86,000 compounds, 1.7% hits; in the data active = inhibition above about 50%;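 note: 0% = receptor plus peptide control and 100% = peptide only without receptor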
* = called active by the depositor; · = not tested or not shown; [ ] = another dose, or the depositor's remark.

SMILES | ERa coact pot | Calb biofilm kill | HePTP inhibitor | ERb coact inh | Smad3 FoxH1 inh | ERa SRC1 inh
c1ccc(CN2CCC(N3CCN(Cc4ccncc4)CC3)CC2)cc1 | · | · | -13.5 | · | · | ·
CN1CCc2c(sc3ncn4nc(-c5ccccc5O)nc4c23)C1 | 10.0 | 7.0 | 3.6 | 77.2*[fluorescence artefact?] | 37.4 | 93.8*[fluorescence artefact?]
CCOC(=O)C1=C(C)NC(=O)NC1c1ccco1 (stereo not drawn) | 61.3 | 3.8 | -9.5 | 66.1* | 8.4 | 48.2
COc1ccc(CCn2c(N)cc(=O)[nH]c2=S)cc1OC | 43.8 | 8.8 | 3.5 | 58.5*[fluorescence artefact?] | 10.3 | 47.5
Cc1cc(NS(=O)(=O)c2ccc(Nc3nc(-c4ccc(Cl)cc4)cs3)cc2)no1 | · | · | -0.4 | · | · | ·
CCOC(=O)c1sc(C)c2c1NC(c1ccc(N(C)C)cc1)NC2=O (stereo not drawn) | 216.0*[fluorescence artefact?] | 4.0 | · | 11.7 | -2.6 | 11.1
COc1ccc(S(=O)(=O)N2CCN(C(C)C)CC2)cc1 | · | · | 12.1 | · | · | ·
O=c1[nH]c2ccccc2c(=O)n1Cc1ccco1 | 98.3 | 5.6 | 11.5 | 62.8* | -1.1 | -1.8
CC(C)(C)c1ccc(-c2cc(N)n(-c3ccccc3)n2)cc1 | · | · | -4.8 | · | · | ·
Fc1ccc(CSc2nnc(-c3cccs3)o2)cc1 | 123.7 | 5.6 | 1.2 | -5.6 | 5.3 | -1.2
Cc1cc(OCc2nc(N)nc(N)c2-c2ccc(Cl)c(Cl)c2)ccc1[N+](=O)[O-] | · | · | · | · | 55.8* | ·
CC(C)CCOC(=O)c1n[nH]c([N+](=O)[O-])c1[N+](=O)[O-] | · | · | 1.1 | · | · | ·
Nc1cc(-c2nn[nH]n2)ccc1F | 58.6 | 12.6 | 7.2 | 59.6*[fluorescence artefact?] | 8.6 | 43.1
Cc1cc(C)c(Cn2c(=O)n(CCCC(=O)NCc3ccco3)c(=O)c3sccc32)c(C)c1 | 117.1 | -6.9 | · | 19.1 | -28.9 | 52.8*[fluorescence artefact?]
COc1ccc(NC(=O)Cc2nn(C)c(=O)c3ccccc23)c2ncccc12 | 216.6* | 9.4 | 7.0 | 17.2 | 3.8 | -5.0
COc1ccc(-c2nn(-c3ccccc3)cc2/C=N/N2C(=O)CSC2=S)cc1 | 313.2*[fluorescence artefact?] | 8.9 | · | -1.2 | -5.3 | -20.8
Cc1ccc(S(=O)(=O)NC(=O)Oc2ccc3oc(=O)sc3c2)cc1 | · | · | -10.0 | · | · | ·
CCN(CC)C(=O)CSc1ncnc2c(-c3cccs3)nsc12 | 177.0 | 10.0 | 7.7 | 50.9*[fluorescence artefact?] | 13.7 | 50.7*[fluorescence artefact?]
Cc1c(N2C(=O)c3ccc4c5c(ccc(c35)C2=O)CC4)c(=O)n(-c2ccccc2)n1C | -0.9 | 7.8 | · | 91.7*[fluorescence artefact?] | 43.2 | 95.4*[fluorescence artefact?]
CCCNc1nc(N2CCOCC2)nc(N2CCOCC2)n1 | 132.9 | 4.8 | -9.0 | 54.8* | 9.9 | -2.2
COc1ccccc1OCC(=O)Nc1c(C)cccc1C(C)C | · | · | 11.9 | · | · | ·
CCOC(=O)c1cnc(-n2nc(C)cc2C)nc1NCc1ccc2c(c1)OCO2 | 219.5*[fluorescence artefact?] | 6.8 | 0.8 | 30.2 | 3.3 | 33.8
COc1ccc(CC(=O)Nc2c3c(nn2-c2cccc(C)c2C)CS(=O)(=O)C3)cc1 | 116.8 | 10.5 | -6.0 | -5.1 | 0.3 | 2.8
COc1ccc2c(c1)nc(SCc1ccc(Cl)cc1)n2C | · | · | -12.6 | · | · | ·
COC(=O)c1ccc(Cl)c(NC(C)=O)c1 | · | · | -3.2 | · | · | ·
SMILES | ERa coact pot | Calb biofilm kill | HePTP inhibitor | ERb coact inh | Smad3 FoxH1 inh | ERa SRC1 inh
Cc1cc(C)nc(NS(=O)(=O)c2ccc(NC(=O)CSc3nccn3C)cc2)n1 | · | · | -15.9 | · | · | ·
COc1ccc(NC(=O)C2=C(C)NC(=O)NC2c2cccc(Cl)c2)cc1 (stereo not drawn) | · | · | -0.4 | · | · | ·
Cc1c(Cl)cccc1NC(=O)C(=O)NCc1ccco1 | · | · | 0.6 | · | · | ·
O=C1/C(=C/c2ccc(I)o2)SC(=S)N1Cc1ccccc1 | · | · | 18.9 | · | · | ·
C=CCNc1nc(N)c(C(=O)Nc2cc(C)on2)s1 | 116.1 | 5.5 | 7.1 | 1.1 | 6.3 | 1.9
CC1(C)CCCC2=C1CC1C(=O)N(O)C(=O)C1C2 (stereo not drawn) | 118.7 | -2.5 | 0.9 | 88.8* | -6.4 | 0.4
COc1ccc(C(=O)/C=C\Nc2cc(Cl)ccc2O)c(OC)c1 | · | · | 9.7 | · | · | ·
COc1ccccc1NC(=O)Oc1ccc(NC(=O)c2ccco2)cc1 | 80.7 | 8.7 | 9.5 | 66.4*[fluorescence artefact?] | 9.4 | 59.5*[fluorescence artefact?]
CCOc1ccc(S(=O)(=O)NCc2ccco2)c2ccccc12 | 70.8 | 3.9 | 1.9 | 10.9 | -0.3 | 13.1
Cc1ccc(C)c(-n2nnnc2SCC(=O)c2ccc3c(c2)NC(=O)CO3)c1 | 231.7*[fluorescence artefact?] | -4.1 | 9.9 | 1.7 | -5.5 | 19.9
Cc1cc(C)cc(-n2c(=O)c3sccc3n(CC(=O)NCc3ccco3)c2=O)c1 | 103.5 | 12.0 | 10.4 | 79.9*[fluorescence artefact?] | -1.6 | -2.0
Cc1c(-c2ccc(Cl)cc2Cl)nc2ccccc2c1C(=O)NCc1ccc2c(c1)OCO2 | · | · | 103.3* | · | · | ·
